Measured values: the supplement of paper PMC10849652
About 7,900 targets were measured; listed, in parts, are those with a hit and a random draw of the rest. About 0.6% of all pairs of compound and target were hits.

What was measured:
Assay in all cases: log2 fold change, soluble protein after heating vs DMSO (PISA); higher = thermal stabilisation; K562 cells, 10 uM, 30 min; active = over 0.2 and 3.5 SD of the protein, either way, in both replicates (recomputed)
[1] = compound: COC1=CC=C(C=C1)CN2C=CC3=C2C=C(C=C3)C(=O)NO
Outline: (§1)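 Soluble protein was defined as the supernatant after 21,000xg for 90 min. It came from K562 cells at 2×10^6 cells/mL given 10 μM compound for 30 min, heated in aliquots for 3 min across 48°C-58°C, pooled, and extracted in PBS with 0.5% NP-40 at 4°C, and was quantified by TMTpro 16plex LC-MS/MS with equalised channel sums. Thermal stability against control samples, from duplicates, is reported as log2 fold change.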

filanesib = compound: CON(C)C(=O)N1N=C(c2cc(F)ccc2F)S[C@@]1(CCCN)c1ccccc1 [filanesib]
Outline: as §1

zotarolimus = compound: CO[C@H]1C[C@@H]2CC[C@@H](C)[C@@](O)(O2)C(=O)C(=O)N2CCCC[C@H]2C(=O)O[C@H]([C@H](C)C[C@@H]2CC[C@H](n3cnnn3)[C@H](OC)C2)CC(=O)[C@H](C)/C=C(\C)[C@@H](O)[C@@H](OC)C(=O)[C@H](C)C[C@H](C)/C=C/C=C/C=C/1C [zotarolimus]
Outline: as §1

idasanutlin = compound: COc1cc(C(=O)O)ccc1NC(=O)[C@@H]1N[C@@H](CC(C)(C)C)[C@](C#N)(c2ccc(Cl)cc2F)[C@H]1c1cccc(Cl)c1F [idasanutlin]
Outline: as §1

alisertib = compound: COc1cc(Nc2ncc3c(n2)-c2ccc(Cl)cc2C(c2c(F)cccc2OC)=NC3)ccc1C(=O)O [alisertib]
Outline: as §1

[2] = compound: COc1cc2nc(-c3cc(F)ccc3O)nc(N[C@@H]3CNC[C@H]3C(C)(C)O)c2cc1OC
Outline: as §1

gefitinib = compound: COc1cc2ncnc(Nc3ccc(F)c(Cl)c3)c2cc1OCCCN1CCOCC1 [gefitinib]
Outline: as §1

[3] = compound: COc1cccc2cc(-c3nc([C@H]4CC[C@H](C(=O)O)CC4)n4ncnc(N)c34)[nH]c12
Outline: as §1

lapatinib = compound: CS(=O)(=O)CCNCc1ccc(-c2ccc3ncnc(Nc4ccc(OCc5cccc(F)c5)c(Cl)c4)c3c2)o1 [lapatinib]
Outline: as §1

[4] = compound: CS(=O)(=O)c1ccc(-c2cnc(N)c(C(=O)Nc3ccccc3)n2)cc1
Outline: as §1

crizotinib = compound: C[C@@H](Oc1cc(-c2cnn(C3CCNCC3)c2)cnc1N)c1c(Cl)ccc(F)c1Cl [crizotinib]
Outline: as §1

[5] = compound: C[C@@H]1COCCN1C2=NC(=NC(=C2)C3(CC3)S(=O)(=O)C)C4=C5C=CNC5=CC=C4
Outline: as §1

[6] = compound: C[C@H](C1=CC=C(C=C1)C(=O)NC2=C3C=CNC3=NC=C2)N
Outline: as §1

duvelisib = compound: C[C@H](Nc1ncnc2nc[nH]c12)c1cc2cccc(Cl)c2c(=O)n1-c1ccccc1 [duvelisib]
Outline: as §1

tozasertib = compound: Cc1cc(Nc2cc(N3CCN(C)CC3)nc(Sc3ccc(NC(=O)C4CC4)cc3)n2)n[nH]1 [tozasertib]
Outline: as §1

[7] = compound: Cc1cc(SCc2sc(-c3ccc(C(F)(F)F)cc3)nc2C)ccc1OCC(=O)O
Outline: as §1

doramapimod = compound: Cc1ccc(-n2nc(C(C)(C)C)cc2NC(=O)Nc2ccc(OCCN3CCOCC3)c3ccccc23)cc1 [doramapimod]
Outline: as §1

ispinesib = compound: Cc1ccc(C(=O)N(CCCN)[C@@H](c2nc3cc(Cl)ccc3c(=O)n2Cc2ccccc2)C(C)C)cc1 [ispinesib]
Outline: as §1

pictilisib = compound: CS(=O)(=O)N1CCN(Cc2cc3nc(-c4cccc5[nH]ncc45)nc(N4CCOCC4)c3s2)CC1 [pictilisib]
Outline: as §1

gandotinib = compound: Cc1cc(Nc2cc(CN3CCOCC3)c3nc(C)c(Cc4ccc(Cl)cc4F)n3n2)n[nH]1 [gandotinib]
Outline: as §1

Measured: log2 fold change

SLC29A3 (UniProt Q9BZD2)
UniProt Q9BZD2, sequence (Q9BZD2 whole entry, looked up): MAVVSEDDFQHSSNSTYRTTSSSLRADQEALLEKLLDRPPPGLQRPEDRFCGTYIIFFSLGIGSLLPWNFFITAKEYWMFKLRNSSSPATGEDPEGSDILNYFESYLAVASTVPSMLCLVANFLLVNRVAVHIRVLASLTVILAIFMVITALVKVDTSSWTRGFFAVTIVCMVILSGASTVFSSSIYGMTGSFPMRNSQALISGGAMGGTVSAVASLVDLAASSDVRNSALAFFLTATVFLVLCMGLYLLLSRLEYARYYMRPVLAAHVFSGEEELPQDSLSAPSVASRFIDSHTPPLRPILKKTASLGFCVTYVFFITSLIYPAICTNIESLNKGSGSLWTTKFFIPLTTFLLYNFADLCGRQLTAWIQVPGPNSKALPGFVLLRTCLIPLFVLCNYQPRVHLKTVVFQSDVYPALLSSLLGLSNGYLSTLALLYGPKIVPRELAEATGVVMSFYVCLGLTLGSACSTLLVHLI
inactive: [1] 0.009 | filanesib -0.258 | zotarolimus -0.015 | idasanutlin -0.113 | alisertib 0 | [2] -0.08 | gefitinib -0.08 | [3] 0.019 | lapatinib -0.118 | [4] 0.014 | [5] -0.098 | [6] 0.078 | duvelisib 0.069 | tozasertib 0.097 | [7] 0.055 | doramapimod 0.015
active: crizotinib -0.559 | ispinesib -1.02

SURF2 (UniProt Q15527)
inactive: [1] 0.038 | filanesib 0.014 | zotarolimus 0.055 | idasanutlin 0.054 | alisertib -0.133 | [2] 0.023 | gefitinib 0.028 | [3] -0.034 | lapatinib 0.006 | pictilisib -0.07 | [4] -0.009 | crizotinib 0.084 | [5] -0.02 | [6] -0.118 | duvelisib 0.018 | gandotinib 0 | tozasertib -0.01 | [7] 0.04 | doramapimod -0.068 | ispinesib 0.038

SLC39A11 (UniProt Q8N1S5)
inactive: [1] -0.014 | filanesib -0.01 | zotarolimus -0.078 | idasanutlin -0.056 | alisertib -0.113 | [2] -0.04 | gefitinib 0.001 | [3] 0.047 | lapatinib -0.038 | pictilisib -0.117 | [4] 0.121 | crizotinib 0.109 | [6] -0.066 | duvelisib -0.085 | gandotinib 0.271 | tozasertib 0.116 | [7] -0.126 | doramapimod 0.009 | ispinesib 0.085

TAF9 (UniProt Q16594)
inactive: [1] 0.066 | filanesib 0.109 | zotarolimus -0.018 | idasanutlin 0.056 | alisertib -0.109 | [2] 0.024 | gefitinib 0.01 | [3] 0.019 | lapatinib -0.028 | pictilisib -0.017 | [4] -0.029 | crizotinib 0.043 | [5] 0.007 | [6] 0.116 | duvelisib 0.009 | gandotinib -0.047 | tozasertib -0.034 | [7] -0.131 | doramapimod -0.019 | ispinesib -0.007

STOM (UniProt P27105)
inactive: [1] 0.004 | filanesib -0.068 | zotarolimus -0.083 | idasanutlin 0.046 | alisertib -0.154 | [2] -0.045 | gefitinib -0.062 | [3] -0.004 | lapatinib 0.067 | pictilisib -0.022 | [4] 0.086 | crizotinib -0.005 | [5] -0.035 | [6] 0.182 | duvelisib 0.011 | gandotinib 0.268 | tozasertib -0.015 | [7] 0.01 | doramapimod -0.006 | ispinesib -0.29

SP1 (UniProt P08047)
inactive: [1] -0.064 | filanesib 0.022 | zotarolimus -0.033 | idasanutlin -0.002 | alisertib -0.025 | [2] -0.007 | gefitinib -0.043 | [3] 0.005 | lapatinib -0.004 | pictilisib 0.142 | [4] 0.031 | crizotinib -0.038 | [5] -0.044 | [6] 0.042 | duvelisib 0.008 | gandotinib 0.083 | tozasertib 0.037 | [7] 0.023 | doramapimod 0.036 | ispinesib -0.113

TAOK1 (UniProt Q7L7X3)
inactive: [1] -0.046 | filanesib 0.054 | zotarolimus -0.032 | idasanutlin 0.031 | alisertib 0.043 | [2] -0.088 | gefitinib 0.033 | [3] 0.011 | lapatinib 0.014 | pictilisib -0.043 | [4] -0.002 | crizotinib -0.035 | [5] 0.011 | [6] -0.08 | duvelisib -0.012 | gandotinib -0.029 | tozasertib -0.027 | [7] 0.023 | doramapimod 0.021 | ispinesib -0.001

SLC38A7 (UniProt Q9NVC3)
UniProt Q9NVC3, sequence (Q9NVC3 whole entry, looked up): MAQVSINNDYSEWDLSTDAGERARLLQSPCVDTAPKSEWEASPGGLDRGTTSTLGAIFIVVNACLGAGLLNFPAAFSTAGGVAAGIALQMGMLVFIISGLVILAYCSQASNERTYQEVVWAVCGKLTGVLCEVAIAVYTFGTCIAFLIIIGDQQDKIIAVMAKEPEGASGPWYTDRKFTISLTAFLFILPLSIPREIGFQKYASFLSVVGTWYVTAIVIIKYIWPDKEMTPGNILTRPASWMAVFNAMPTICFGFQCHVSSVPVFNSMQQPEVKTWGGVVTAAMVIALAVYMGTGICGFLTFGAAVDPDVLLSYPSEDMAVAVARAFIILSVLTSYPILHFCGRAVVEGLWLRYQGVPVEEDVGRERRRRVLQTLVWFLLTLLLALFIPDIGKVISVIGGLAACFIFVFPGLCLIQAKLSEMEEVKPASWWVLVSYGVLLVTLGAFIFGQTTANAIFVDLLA
active: ispinesib -0.842
inactive: [1] -0.042 | filanesib -0.098 | zotarolimus 0.095 | idasanutlin -0.077 | alisertib -0.136 | [2] 0.01 | gefitinib 0.035 | [3] 0.069 | lapatinib -0.057 | pictilisib 0.022 | [4] -0.018 | crizotinib -0.449 | [5] 0.045 | [6] -0.009 | gandotinib -0.412 | tozasertib 0.052 | doramapimod 0.035

SLC44A2 isoform 2 (UniProt Q8IWA5)
UniProt Q8IWA5, sequence (Q8IWA5 whole entry, looked up): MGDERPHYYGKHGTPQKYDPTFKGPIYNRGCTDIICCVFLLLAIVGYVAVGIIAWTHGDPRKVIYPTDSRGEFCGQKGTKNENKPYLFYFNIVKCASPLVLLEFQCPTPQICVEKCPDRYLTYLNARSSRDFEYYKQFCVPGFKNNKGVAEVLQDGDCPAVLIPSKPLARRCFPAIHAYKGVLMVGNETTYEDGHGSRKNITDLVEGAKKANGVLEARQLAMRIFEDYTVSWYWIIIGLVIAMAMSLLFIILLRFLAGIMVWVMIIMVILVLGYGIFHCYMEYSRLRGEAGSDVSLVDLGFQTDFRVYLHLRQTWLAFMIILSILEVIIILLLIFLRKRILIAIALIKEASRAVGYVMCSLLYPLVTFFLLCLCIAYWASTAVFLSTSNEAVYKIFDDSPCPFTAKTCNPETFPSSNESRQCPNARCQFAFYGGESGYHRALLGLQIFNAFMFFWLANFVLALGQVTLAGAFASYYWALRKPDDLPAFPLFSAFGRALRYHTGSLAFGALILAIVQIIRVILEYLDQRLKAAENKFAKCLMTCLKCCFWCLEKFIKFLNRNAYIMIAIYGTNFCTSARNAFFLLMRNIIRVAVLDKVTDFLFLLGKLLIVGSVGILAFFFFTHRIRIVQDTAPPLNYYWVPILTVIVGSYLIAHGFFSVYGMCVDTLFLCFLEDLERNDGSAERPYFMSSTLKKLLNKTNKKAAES
inactive: [1] 0.018 | filanesib 0.048 | zotarolimus -0.028 | idasanutlin 0.026 | alisertib -0.118 | gefitinib 0.002 | [3] 0.057 | pictilisib 0.13 | [4] 0.019 | crizotinib 0.113 | [5] 0.026 | [6] -0.123 | duvelisib 0.154 | gandotinib -0.017 | tozasertib -0.022 | [7] -0.046 | doramapimod 0.055 | ispinesib 0.069

SLC27A1 (UniProt Q6PCB7)
inactive: [1] -0.263 | filanesib 0.118 | zotarolimus 0.064 | idasanutlin -0.038 | alisertib 0.004 | [2] 0.069 | gefitinib 0.016 | [3] -0.031 | lapatinib 0.014 | [4] 0.116 | crizotinib 0.123 | [5] 0.016 | [6] -0.099 | duvelisib 0.05 | tozasertib -0.084 | [7] 0.112 | doramapimod 0.062 | ispinesib 0.06

TELO2 (UniProt Q9Y4R8)
UniProt Q9Y4R8, sequence (Q9Y4R8 whole entry, looked up): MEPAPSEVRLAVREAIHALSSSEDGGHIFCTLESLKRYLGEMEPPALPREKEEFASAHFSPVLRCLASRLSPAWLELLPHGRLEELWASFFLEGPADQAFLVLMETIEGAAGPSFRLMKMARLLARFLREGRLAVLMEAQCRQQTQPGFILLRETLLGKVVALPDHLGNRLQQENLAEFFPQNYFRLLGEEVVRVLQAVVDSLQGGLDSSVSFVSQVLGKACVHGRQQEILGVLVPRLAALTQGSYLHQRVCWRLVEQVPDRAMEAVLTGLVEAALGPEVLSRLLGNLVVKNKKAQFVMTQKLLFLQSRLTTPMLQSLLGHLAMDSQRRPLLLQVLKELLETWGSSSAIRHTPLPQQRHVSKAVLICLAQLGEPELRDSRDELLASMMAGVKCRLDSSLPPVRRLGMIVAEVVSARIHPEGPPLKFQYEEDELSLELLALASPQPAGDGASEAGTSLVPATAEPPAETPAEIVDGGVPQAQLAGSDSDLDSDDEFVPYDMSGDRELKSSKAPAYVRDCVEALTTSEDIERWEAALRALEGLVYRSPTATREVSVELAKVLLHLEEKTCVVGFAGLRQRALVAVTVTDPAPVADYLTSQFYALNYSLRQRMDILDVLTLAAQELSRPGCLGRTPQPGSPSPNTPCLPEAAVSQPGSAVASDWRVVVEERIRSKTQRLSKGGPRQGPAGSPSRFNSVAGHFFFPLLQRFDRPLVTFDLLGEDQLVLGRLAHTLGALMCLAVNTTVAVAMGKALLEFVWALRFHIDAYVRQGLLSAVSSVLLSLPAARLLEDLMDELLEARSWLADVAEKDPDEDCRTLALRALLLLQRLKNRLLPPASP
inactive: [1] -0.026 | filanesib 0.113 | zotarolimus 0.098 | idasanutlin -0.103 | alisertib -0.16 | [2] -0.122 | gefitinib 0.004 | [3] -0.125 | lapatinib 0.007 | pictilisib -0.023 | [4] -0.022 | crizotinib -0.055 | [5] 0.013 | [6] 0.233 | duvelisib -0.055 | gandotinib -0.198 | tozasertib 0.013 | [7] 0.176 | doramapimod 0.094 | ispinesib -0.136

SRC isoform 2 (UniProt P12931)
UniProt P12931, sequence (P12931 whole entry, looked up): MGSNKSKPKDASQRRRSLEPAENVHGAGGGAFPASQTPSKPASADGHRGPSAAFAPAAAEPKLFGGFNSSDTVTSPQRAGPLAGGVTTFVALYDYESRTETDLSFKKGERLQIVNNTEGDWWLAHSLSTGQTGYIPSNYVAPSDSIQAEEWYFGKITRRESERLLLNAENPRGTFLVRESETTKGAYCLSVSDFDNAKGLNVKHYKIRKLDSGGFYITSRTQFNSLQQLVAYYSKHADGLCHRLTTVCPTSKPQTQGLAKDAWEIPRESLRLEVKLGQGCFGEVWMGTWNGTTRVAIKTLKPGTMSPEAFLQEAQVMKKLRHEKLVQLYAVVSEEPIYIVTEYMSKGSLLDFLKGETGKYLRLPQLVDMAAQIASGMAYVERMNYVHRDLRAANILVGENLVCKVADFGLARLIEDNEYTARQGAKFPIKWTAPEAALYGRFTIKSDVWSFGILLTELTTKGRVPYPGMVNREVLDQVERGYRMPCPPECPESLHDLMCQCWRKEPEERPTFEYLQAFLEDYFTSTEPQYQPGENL
inactive: [1] 0.197 | filanesib 0.229 | zotarolimus -0.123 | idasanutlin 0.119 | alisertib 0.01 | [2] 0.017 | [3] 0.219 | lapatinib 0.088 | pictilisib 0.113 | [4] -0.248 | crizotinib -0.154 | [5] 0.229 | [6] 0.07 | duvelisib 0.168 | gandotinib -0.056 | tozasertib -0.183 | [7] 0.101 | doramapimod -0.052 | ispinesib -0.068

SOX5 (UniProt P35711)
UniProt P35711, sequence (P35711 whole entry, looked up): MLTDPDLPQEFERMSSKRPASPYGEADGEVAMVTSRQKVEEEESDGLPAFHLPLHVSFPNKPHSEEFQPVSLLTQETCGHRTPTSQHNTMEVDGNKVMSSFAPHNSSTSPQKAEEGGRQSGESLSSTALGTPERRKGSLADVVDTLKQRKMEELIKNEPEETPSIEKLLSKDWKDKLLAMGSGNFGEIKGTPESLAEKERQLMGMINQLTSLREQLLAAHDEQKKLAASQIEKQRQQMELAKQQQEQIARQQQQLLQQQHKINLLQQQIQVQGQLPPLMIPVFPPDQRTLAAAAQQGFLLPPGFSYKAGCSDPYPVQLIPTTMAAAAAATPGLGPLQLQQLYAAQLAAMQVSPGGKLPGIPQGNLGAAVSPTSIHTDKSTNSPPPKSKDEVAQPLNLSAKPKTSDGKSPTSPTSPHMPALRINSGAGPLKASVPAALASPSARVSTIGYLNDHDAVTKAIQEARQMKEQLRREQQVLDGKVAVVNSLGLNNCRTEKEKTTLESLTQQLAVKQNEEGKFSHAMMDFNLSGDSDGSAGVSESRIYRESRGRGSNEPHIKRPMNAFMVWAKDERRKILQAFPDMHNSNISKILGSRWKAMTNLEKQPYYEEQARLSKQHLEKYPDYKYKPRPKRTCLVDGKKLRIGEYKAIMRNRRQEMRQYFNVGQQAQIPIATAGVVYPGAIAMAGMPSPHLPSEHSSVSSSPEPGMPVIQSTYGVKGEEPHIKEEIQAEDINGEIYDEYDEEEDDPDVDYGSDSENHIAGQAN
inactive: [1] -0.087 | filanesib -0.08 | zotarolimus -0.058 | idasanutlin 0.006 | alisertib -0.089 | [2] -0.055 | gefitinib -0.012 | [3] 0.105 | lapatinib 0.051 | [4] 0.07 | crizotinib 0.046 | [6] 0.041 | tozasertib 0.045 | doramapimod 0.054 | ispinesib 0.004

SLC25A38 (UniProt Q96DW6)
UniProt Q96DW6, sequence (Q96DW6 whole entry, looked up): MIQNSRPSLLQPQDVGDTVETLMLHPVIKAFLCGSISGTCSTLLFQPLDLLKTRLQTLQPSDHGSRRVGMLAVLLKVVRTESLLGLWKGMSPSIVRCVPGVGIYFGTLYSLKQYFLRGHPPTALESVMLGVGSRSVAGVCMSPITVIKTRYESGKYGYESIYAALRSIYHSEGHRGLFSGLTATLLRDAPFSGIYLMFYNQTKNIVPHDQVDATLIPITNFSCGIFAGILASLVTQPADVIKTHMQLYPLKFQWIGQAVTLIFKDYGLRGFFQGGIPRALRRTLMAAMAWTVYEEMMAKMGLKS
inactive: [1] -0.013 | filanesib -0.01 | zotarolimus -0.029 | idasanutlin -0.069 | alisertib -0.049 | [2] 0.039 | gefitinib 0.013 | lapatinib -0.02 | pictilisib 0.04 | [4] 0.146 | crizotinib 0.105 | [5] 0.045 | [6] 0.002 | duvelisib 0.088 | gandotinib -0.035 | tozasertib -0.003 | [7] -0.058 | doramapimod 0.001 | ispinesib 0
active: [3] 0.447

STK25 (UniProt O00506)
UniProt O00506, sequence (O00506 whole entry, looked up): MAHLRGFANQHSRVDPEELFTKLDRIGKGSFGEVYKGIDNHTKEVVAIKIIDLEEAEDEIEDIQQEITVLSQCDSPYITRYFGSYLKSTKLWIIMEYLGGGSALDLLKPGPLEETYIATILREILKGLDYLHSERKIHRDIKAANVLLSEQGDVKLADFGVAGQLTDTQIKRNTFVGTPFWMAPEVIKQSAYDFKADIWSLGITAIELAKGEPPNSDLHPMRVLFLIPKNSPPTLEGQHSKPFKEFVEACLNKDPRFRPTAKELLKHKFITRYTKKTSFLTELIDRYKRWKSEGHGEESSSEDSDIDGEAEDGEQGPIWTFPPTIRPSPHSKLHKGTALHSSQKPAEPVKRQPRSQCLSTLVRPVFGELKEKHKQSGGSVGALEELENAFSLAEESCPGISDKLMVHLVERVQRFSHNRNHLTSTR
inactive: [1] -0.06 | filanesib -0.006 | zotarolimus -0.039 | idasanutlin 0.006 | alisertib -0.055 | [2] 0.076 | gefitinib -0.061 | [3] 0.038 | lapatinib -0.047 | pictilisib 0.053 | [4] 0.04 | crizotinib -0.2 | [5] -0.011 | [6] -0.026 | duvelisib 0.051 | gandotinib -0.074 | tozasertib -0.027 | [7] -0.001 | doramapimod 0.019 | ispinesib -0.071

TFAM (UniProt Q00059)
UniProt Q00059, sequence (Q00059 whole entry, looked up): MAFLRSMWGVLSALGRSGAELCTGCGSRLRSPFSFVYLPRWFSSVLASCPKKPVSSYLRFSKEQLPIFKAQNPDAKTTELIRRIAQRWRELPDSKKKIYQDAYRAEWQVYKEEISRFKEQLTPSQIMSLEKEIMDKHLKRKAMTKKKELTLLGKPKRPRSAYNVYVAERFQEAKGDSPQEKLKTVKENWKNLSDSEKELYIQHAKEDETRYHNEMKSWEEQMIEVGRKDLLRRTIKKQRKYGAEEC
inactive: [1] -0.035 | filanesib 0.048 | zotarolimus 0.01 | idasanutlin 0.046 | alisertib -0.1 | [2] 0.015 | gefitinib -0.026 | [3] -0.058 | lapatinib -0.012 | pictilisib -0.04 | [4] -0.071 | crizotinib 0.058 | [5] -0.153 | [6] 0.117 | duvelisib -0.04 | gandotinib 0.176 | tozasertib 0.036 | [7] -0.034 | doramapimod 0.022 | ispinesib -0.117

TANGO6 (UniProt Q9C0B7)
active: [6] 0.366
inactive: [1] -0.025 | filanesib 0.04 | zotarolimus 0.061 | idasanutlin -0.112 | alisertib 0.032 | [2] -0.015 | gefitinib -0.049 | [3] -0.036 | lapatinib 0.022 | [4] 0.006 | crizotinib -0.123 | [5] -0.022 | duvelisib 0.087 | tozasertib -0.124 | [7] 0.078 | doramapimod -0.004 | ispinesib -0.085
